Assay outcomes from PubChem.
CHO-K1 Ca ag: M1 agonist counterscreen hit in parental CHO-K1 cells; Fluo-8 calcium fluorescence; scaled to maximal ATP response, vehicle zero; activation, % at 3 µM; 360,000 compounds, 0.48% hits; in the data active = activation above about 15%;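 note: untransfected CHO-K1 host cells lacking M1 receptor as counterscreen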
CHO-K1 Ca antag: nonselective inhibitor or artifact in parental CHO-K1 cells; ATP-induced calcium, Fluo-8 fluorescence; inhibition, % at 3 µM; 360,000 compounds, 0.6% hits; AID 602250;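 active = inhibition above a per-plate cutoff, the plate's mean sample inhibition plus 3 SD, cut at about 24% in these data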;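 note: 0% = DMSO plus EC80 ATP and 100% = DMSO alone without ATP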
CHRM1 agonist: agonists of human M1 muscarinic receptor. P11229. CHO-K1 hM1, Fluo-8 calcium fluorescence, agonist mode; 0% DMSO, 100% acetylcholine EC100. activation, % at 3 µM. 360,000 compounds, 0.33% hits;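 active = activation above the run's mean compound activation plus 3 SD, cut at about 16% in these data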;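 note: peak over basal fluorescence ratio within a 140 s kinetic read after compound addition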
Target sequence (P11229 whole entry, looked up): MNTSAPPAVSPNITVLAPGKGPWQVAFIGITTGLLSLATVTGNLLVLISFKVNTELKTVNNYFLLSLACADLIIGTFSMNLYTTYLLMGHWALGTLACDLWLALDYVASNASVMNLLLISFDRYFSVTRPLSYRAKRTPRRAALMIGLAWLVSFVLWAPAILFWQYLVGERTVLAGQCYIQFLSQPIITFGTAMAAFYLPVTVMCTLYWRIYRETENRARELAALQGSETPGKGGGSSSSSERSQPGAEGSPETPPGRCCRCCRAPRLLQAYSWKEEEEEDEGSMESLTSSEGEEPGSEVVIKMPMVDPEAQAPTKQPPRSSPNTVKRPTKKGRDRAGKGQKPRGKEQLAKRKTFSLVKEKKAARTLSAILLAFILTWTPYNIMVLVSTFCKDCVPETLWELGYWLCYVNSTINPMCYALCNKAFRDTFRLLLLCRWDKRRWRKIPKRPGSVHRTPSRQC
M1 antag: blocks human M1 muscarinic receptor. CHO-K1 hM1, Fluo-8 calcium fluorescence, ACh EC80 antagonist. inhibition, % at 3 µM. 360,000 compounds, 1.3% hits. AID 588852;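 active = percent inhibition above its own plate's cutoff, namely the mean of that plate's compound wells plus 3 SD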;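 note: peak over basal fluorescence ratio during 140 s after agonist addition; 0% = ACh EC80 plus DMSO and 100% = DMSO alone without agonist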
M1 PAM: human CHRM1 positive allosteric modulation. P11229. CHO-K1 hM1, Fluo-8 calcium fluorescence, ACh EC20; 0% = ACh EC20, 100% = maximal ACh. activation, % at 3 µM. 360,000 compounds, 0.088% hits; in the data active = activation above about 19%, passing the limit was not always enough
M1 PAM parental: M1 PAM counterscreen hit in parental CHO-K1 cells; ATP EC20, Fluo-8 calcium fluorescence; 0% at ATP EC20, 100% at ATP max; activation, % at 3 µM; 360,000 compounds, 0.02% hits;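 active = activation above the run cutoff, the mean activation of all test compounds plus 3 SD, cut at about 40% in these data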;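 note: peak over basal fluorescence ratio in a 140 s read after ATP addition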
An asterisk follows results filed as active. The list is not random: actives were taken first. Their share in the collection is about 2.4%.

SMILES	CHO-K1 Ca ag	CHO-K1 Ca antag	CHRM1 agonist	M1 antag	M1 PAM	M1 PAM parental
O=C(CCCCCn1c(=S)[nH]c2cc3c(cc2c1=O)OCO3)N1CCN(C2CCCCC2)CC1	2	5	-4	37*	-18	-3
O=C(COC(=O)CNC(=O)c1ccco1)NCCN1C(=O)CSC1=O	0	31*	-2	2	5	-6
NC(c1ccncc1)c1ccc(Cl)cc1 (stereo unspecified)	1	-10	-2	-10	10	12
C#CCOCCOCCOCCNc1nc(N2CCN(C(=O)[C@H](C(C)C)n3cc(CCO)nn3)CC2)nc(N2CCN(C(=O)[C@H]([C@@H](C)CC)n3cc(CCC(=O)O)nn3)CC2)n1	0	-7	-4	-6	2	14
O=C(Nc1ccccc1)c1nc[nH]c1C(=O)NCCNC(=O)c1[nH]cnc1C(=O)Nc1ccccc1	3	-9	1	25*	-10	10
CN1CCC(OC(c2ccccc2)c2ccccc2)CC1	0	-3	-8	100*	-26	-5
Cc1ccccc1-n1nnnc1SCC(=O)NCC1(N2CCOCC2)CCCCC1	4	-2	-5	9	-3	15
Cc1c(-n2c(-c3ccccc3)nc3ccccc3c2=O)c(=O)n(-c2ccccc2)n1C	21*	3	-5	6	-3	11
CCOC(=O)c1c(NC(=O)COC(=O)CCOc2ccccc2C)sc(C(=O)NC)c1C	6	-2	-2	4	2	17
Cc1cccc(Cn2c(N3CCN(C)CC3)nc3c2c(=O)[nH]c(=O)n3C)c1	9	-2	-3	-4	7	18
Cc1ccccc1C(=O)NNC(=S)NC(=O)c1cccs1	37*	2	51*	13	-15	-24
O=C(CSc1nc(-c2ccco2)cc(C(F)(F)F)n1)Nc1ccc2c(c1)CCC2	0	5	0	-27	6	-5
CC(=O)c1c(C)[nH]c(C(=O)Nc2cccc(C#N)c2)c1C	8	-10	2	5	-3	-6
CCn1cc(Cl)c(C(=O)Nc2cccc(CN3CCOCC3)c2)n1	0	4	-2	-20	12	30
C[C@@H]1CCC[C@@]2(O[C@@H](CCO)C[C@H](O)[C@H]2O)O1	0	-4	-2	-3	7	8
CN(C)Cc1ccc(F)cc1Sc1ccc(Cl)cc1Cl	-1	-7	-10	52*	-22	5
Cc1cc(C(O)c2ncc(-c3ccccc3F)[nH]2)ccc1F (stereo unspecified)	1	1	-2	-5	0	-4
CC(C)CC1C(=O)N(Cc2cn(CCC3OCCO3)nn2)CCS(=O)(=O)N1Cc1ccc(-c2ccc(Cl)c(Cl)c2)cc1 (stereo unspecified)	1	7	-2	0	1	8
COC(=O)c1ccc(CN2CCC(n3nccc3NC(=O)C3CC3)CC2)cc1	2	1	19*	-7	5	-4
COc1ccc(-c2ccc(C(=O)N3CCOCC3)c3occc23)c(C)c1	6	-2	2	19	-13	-12
O=C(NCC(Cl)c1ccc2ccccc2c1)c1c(F)cccc1F (stereo unspecified)	20*	7	5	-6	3	7
COc1ccc(/C=C/CN2CCCC(CO)(Cc3cccc(Cl)c3)C2)cc1 (stereo unspecified)	28*	-4	2	19	-7	9
CCc1nc(SCC(=O)Nc2cc(OC)ccc2OC)c2c(C)c(C)sc2n1	0	-16	-7	33*	-11	-11
COc1cccc(CN(C)C(=O)c2cc(-c3cccs3)nc3ccccc23)c1	6	27*	0	54*	-16	5
CN(C)c1ccc(/C=C/C(=O)c2ccc3c(c2)OCO3)cc1	46*	21	53*	41*	-13	-6
SMILES	CHO-K1 Ca ag	CHO-K1 Ca antag	CHRM1 agonist	M1 antag	M1 PAM	M1 PAM parental
CCN(CC)CCNC(=O)c1ccc(NC(=O)c2ccc(S(=O)(=O)N3CCCCCC3)cc2)cc1	1	-10	-8	10	-11	14
CCCCN1C[C@H](C)[C@@H](CC(=O)NC)C1=O	0	-2	-1	-12	10	16
COc1ccccc1NS(=O)(=O)c1ccc(C)c(C(=O)NCCCN2CCCC2=O)c1	-1	31*	3	0	14	-3
CCN(CC(=O)Nc1cc(S(=O)(=O)N2CCOCC2)ccc1C)Cc1ccccc1	1	-11	-2	8	1	-6
O=[N+]([O-])c1ccc(N2CCN(C(=S)Nc3ccc(F)cc3F)CC2)cc1	11	24*	-2	29	-5	-16
CCOc1ccccc1C(=O)OC(C)C(=O)Nc1ccc(S(=O)(=O)N2CCCC2)cc1 (stereo unspecified)	0	25*	-5	29*	-12	-17
O=C(Nc1ccc(Cl)c(Cl)c1)Oc1ccc(NC(=O)c2ccco2)cc1	4	34*	3	18	-13	-6
Cc1ccc(S(=O)(=O)NC(C(=O)Oc2ccc3c(C)c(Cl)c(=O)oc3c2)c2ccccc2)cc1 (stereo unspecified)	0	0	-6	9	-3	0
COc1ccc(OCC(=O)Nc2ccc(N3CCOCC3)c(Cl)c2)cc1	4	-3	1	-6	1	20
CC1CCN(CCCCOc2cccc(C(C)C)c2)CC1	1	10	-5	70*	-31	-24
COC(=O)c1c(NC(=S)NNC(=O)c2ccc(Cl)s2)sc(C(=O)N(C)C)c1C	0	2	0	-16	10	7
Cc1oc(-c2cccc3ccccc23)nc1CN1CCN(c2ncnc3ccccc23)CC1	23*	-2	-10	7	-9	11
CCOCCNC(=O)c1ccccc1C(=O)NCCOCC	0	30*	-3	-8	7	-3
Cc1ccc(C)c(Cn2nc3c4ccccc4n(Cc4ccccc4)cc-3c2=O)c1	0	-8	64*	62*	-7	19
O=[N+]([O-])c1ccc(N/N=C/c2c[nH]c3ccccc23)cc1	15*	26*	14	34*	-7	-8
COc1cc(CNC[C@H]2O[C@@H](n3cnc(C(N)=O)n3)[C@H](O)[C@@H]2O)ccc1OCc1cccc(Cl)c1	0	-19	-9	-2	-1	7
Clc1ccc(C2[C@H]3CN(CC4CCCCC4)[C@H](c4ccccc4)C34CC2(c2ccccc2)C4)cn1 (stereo partly specified)	0	-16	-1	-4	14	7
O=C(Nc1ccccc1OC(F)F)c1ccc(S(=O)(=O)N2CCOCC2)cc1	0	-1	-1	9	1	-2
